Drawing on the supplement of paper PMC13380429, this text covers morphology score and SARS-CoV-2 infection rate for 31 compounds.

Assay [1] deals with Vero E6 infected with SARS-CoV-2. Briefly: morphology score (similarity to uninfected cells); higher = more like uninfected cells. As to conditions: 24 h.
Assay [2] has the same test system. Briefly: SARS-CoV-2 infection rate relative to infected DMSO; higher = more infection, active = 60 or less. As to conditions: 24 h.

Compound `COc1cccc(/C=N/N=C/c2cccc(OC)c2)c1` (10 µM) yielded a morphology score in assay [1] of 0.132. Moreover, the SARS-CoV-2 infection rate in assay [2] was 92% (inactive).

In the case of `c1ccc(CNc2ncnc3[nH]cnc23)cc1` [6-benzylaminopurine] (10 µM), the morphology score in assay [1] was 0.186. Further, in assay [2], the SARS-CoV-2 infection rate is 99% (inactive).

In assay [1], `CCC(=O)OCC(=O)[C@@]1(OC(=O)CC)[C@@H](C)C[C@H]2[C@@H]3CCC4=CC(=O)C=C[C@]4(C)[C@@]3(F)[C@@H](O)C[C@@]21C` (10 µM) gave a morphology score of 0.138. Moreover, the SARS-CoV-2 infection rate in assay [2] is 104% (inactive).

Consider `N=C(N)NCCC[C@H](NC(=O)[C@@H]1CCCN1C(=O)[C@@H]1CSSC[C@H](N)C(=O)N[C@@H](Cc2ccc(O)cc2)C(=O)N[C@@H](Cc2ccccc2)C(=O)N[C@@H](CCC(N)=O)C(=O)N[C@@H](CC(N)=O)C(=O)N1)C(=O)NCC(N)=O` [vasopressin] (10 µM), for which the morphology score in assay [1] was determined as 0.0923. For the same compound, the SARS-CoV-2 infection rate in assay [2] was 95.5% (inactive).

The compound `CN(c1ccc(NC(=O)Nc2ccccc2)cc1)S(=O)(=O)c1cnn(-c2ccc(F)cc2)c1` (10 µM) displayed a morphology score in assay [1] of 0.268. Also, the SARS-CoV-2 infection rate in assay [2] is 83.5% (inactive).

For the compound `CN(C)CC[C@@H](c1ccc(Cl)cc1)c1ccccn1` [chlorphenamine] (10 µM), the morphology score in assay [1] is 0.0978. Also, the SARS-CoV-2 infection rate in assay [2] is 97.8% (inactive).

The compound `O=C1OC(OC(=O)c2cccnc2Nc2cccc(C(F)(F)F)c2)c2ccccc21` (configuration not stated) [talniflumate] (10 µM) had a morphology score in assay [1] of -0.0899. The SARS-CoV-2 infection rate in assay [2] was 108% (inactive).

`NC(=O)N/N=C/c1ccc(Oc2ccc(F)cc2)cc1` (10 µM) showed a morphology score in assay [1] of -0.137. In addition, the SARS-CoV-2 infection rate in assay [2] was 112% (inactive).

As for `Cc1cn([C@@H]2C[C@@H](O)[C@H](CO)O2)c(=O)[nH]c1=O` [telbivudine] (10 µM), in assay [1], the morphology score is -0.036. Besides, in assay [2], the SARS-CoV-2 infection rate was 118% (inactive).

In turn, `O=C(NCc1ccc2c(c1)OCO2)c1c(Cl)cccc1Cl` [alda-1] (10 µM) showed a morphology score in assay [1] of 0.107. For the same compound, the SARS-CoV-2 infection rate in assay [2] is 104% (inactive).

Regarding `Cc1cc(C2CCCCC2)n(O)c(=O)c1` [ciclopirox] (0.833333 µM), in assay [1], the morphology score came out at 0.0975. Moreover, the SARS-CoV-2 infection rate in assay [2] was 96.5% (inactive).

With `C=CC1=C(C(=O)O)N2C(=O)[C@@H](NC(=O)/C(=N\O)c3csc(N)n3)[C@H]2SC1` [cefdinir] (10 µM), in assay [1], the morphology score was -0.118. For the same compound, the SARS-CoV-2 infection rate in assay [2] is 107% (inactive).

Regarding `CCN(CC)CCCCC1CCN(CC(=O)N2c3ccccc3C(=O)Nc3cccnc32)CC1` (10 µM), the morphology score in assay [1] was found to be 0.0682. Besides, in assay [2], the SARS-CoV-2 infection rate is 108% (inactive).

Compound `CCOCCOc1ccccc1C(N)=O` [etosalamide] (10 µM) registered a morphology score in assay [1] of 0.0693. The SARS-CoV-2 infection rate in assay [2] was 104% (inactive).

In assay [1], `COC(=O)[C@@H]1C[C@H](OC(C)=O)C(=O)[C@H]2[C@@]1(C)CC[C@H]1C(=O)O[C@H](c3ccoc3)C[C@]21C` [salvinorin-A] (10 µM) had a morphology score of 0.127. For the same compound, in assay [2], the SARS-CoV-2 infection rate was 100% (inactive).

The compound `CN1C(=O)CC(C)(c2ccccc2)C1=O` (configuration not stated) [methsuximide] (10 µM) showed a morphology score in assay [1] of 0.0784. Also, in assay [2], the SARS-CoV-2 infection rate is 110% (inactive).

In assay [1], `O=C(CCCl)NCCc1ccccc1` [fenaclon] (10 µM) registered a morphology score of 0.0663. Also, in assay [2], the SARS-CoV-2 infection rate was 102% (inactive).

As to `CS(=O)(=O)N(Cc1ccco1)C[C@@H](O)Cn1c2ccccc2c2ccccc21` (10 µM), the morphology score in assay [1] was determined as 0.000274. Besides, the SARS-CoV-2 infection rate in assay [2] is 91% (inactive).

In the case of `N[C@H](C(=O)O)c1cc(O)no1` [ibotenic-acid] (10 µM), in assay [1], the morphology score was -0.00755. In assay [2], the SARS-CoV-2 infection rate is 93% (inactive).

As for `CC1CCN(C(c2ccc(F)cc2)c2ccc(C(C)C(=O)O)cc2-c2ccc(C(F)(F)F)cc2)CC1` (configuration not stated) (10 µM), in assay [1], the morphology score was 0.0608. Besides, in assay [2], the SARS-CoV-2 infection rate is 106% (inactive).

In assay [1], `O=C(O)COc1nn(Cc2ccccc2)c2ccccc12` [bendazac] (10 µM) registered a morphology score of -0.0178. The SARS-CoV-2 infection rate in assay [2] is 102% (inactive).

Compound `N#Cc1ccc(-c2ccc(S(=O)(=O)Nc3cccc(N)n3)cc2)cc1` (10 µM) showed a morphology score in assay [1] of -0.0328. Moreover, the SARS-CoV-2 infection rate in assay [2] was 120% (inactive).

Regarding `COC(=O)c1ccc2c(c1)NC(=O)/C2=C(\Nc1ccc(N(C)C(=O)CN2CCN(C)CC2)cc1)c1ccccc1` [nintedanib] (10 µM), the morphology score in assay [1] is -0.0524. In addition, in assay [2], the SARS-CoV-2 infection rate was 108% (inactive).

In the case of `N=C(N)N/N=C/c1c(Cl)cccc1Cl` [guanaben-acetate] (10 µM), the morphology score in assay [1] is -0.127. In assay [2], the SARS-CoV-2 infection rate was 114% (inactive).

As for `CC(C)[C@@H](C)/C=C/[C@@H](C)[C@H]1CC[C@H]2/C(=C/C=C3\C[C@@H](O)CC[C@@H]3C)CCC[C@]12C` [dihydrotachysterol] (10 µM), in assay [1], the morphology score came to 0.121. Besides, the SARS-CoV-2 infection rate in assay [2] was 106% (inactive).

In assay [1], `CC(C)c1c2cc(-c3ccnc(N[C@H]4CC[C@H](NC5CCOCC5)CC4)n3)ccc2nn1C` (0.833333 µM) registered a morphology score of 0.108. Also, in assay [2], the SARS-CoV-2 infection rate was 90.5% (inactive).

Take `COc1cc([C@@H]2c3cc4c(cc3[C@@H](O[C@@H]3O[C@@H]5CO[C@@H](c6cccs6)O[C@H]5[C@H](O)[C@H]3O)[C@H]3COC(=O)[C@H]23)OCO4)cc(OC)c1O` [teniposide] (10 µM): the morphology score in assay [1] is -0.0983. For the same compound, in assay [2], the SARS-CoV-2 infection rate is 111% (inactive).

Regarding `c1coc(-c2nnc3sc(C4CCCCC4)nn23)c1` [cardionogen-1] (10 µM), in assay [1], the morphology score was determined as 0.254. For the same compound, the SARS-CoV-2 infection rate in assay [2] is 89% (inactive).

In assay [1], `Cc1c(C(=O)NCCCO)cnn1-c1nc(-c2cccc(C(F)(F)F)c2)cs1` (10 µM) displayed a morphology score of 0.107. The SARS-CoV-2 infection rate in assay [2] is 97.5% (inactive).

Turning to `CCCCCN(CCCOC)C(=O)[C@@H](CCC(=O)O)NC(=O)c1ccc(Cl)c(Cl)c1` [dexloxiglumide] (10 µM), in assay [1], the morphology score stood at 0.0908. Besides, the SARS-CoV-2 infection rate in assay [2] is 107% (inactive).

As to `CCCCCCCCCCCCCCCCOP(=O)([O-])OCC[N+](C)(C)C` [miltefosine] (0.833333 µM), in assay [1], the morphology score was found to be 0.182. Further, the SARS-CoV-2 infection rate in assay [2] is 94.5% (inactive).
